According to PubChem BioAssay AID1851 (National Center for Advancing Translational Sciences (NCATS), 2009):
Screen size: about 16,000 compounds; about 5,700 (36%) were called active. Another 24% or so got no clear call; they are omitted. Some of the results follow. Values without a mark were called inactive. Calls follow the shape of the dose curve; as a rule, active = well fitted curve in the direction sought with a large enough effect; inconclusive = small, poorly fitted or top-dose-only effect, or effect the other way; inactive = no such curve, though single readings can be large or run the other way.

Molecular target: Cytochrome P450 1A2 (Homo sapiens) (UniProt P05177)
Sequence (P05177 whole entry, looked up): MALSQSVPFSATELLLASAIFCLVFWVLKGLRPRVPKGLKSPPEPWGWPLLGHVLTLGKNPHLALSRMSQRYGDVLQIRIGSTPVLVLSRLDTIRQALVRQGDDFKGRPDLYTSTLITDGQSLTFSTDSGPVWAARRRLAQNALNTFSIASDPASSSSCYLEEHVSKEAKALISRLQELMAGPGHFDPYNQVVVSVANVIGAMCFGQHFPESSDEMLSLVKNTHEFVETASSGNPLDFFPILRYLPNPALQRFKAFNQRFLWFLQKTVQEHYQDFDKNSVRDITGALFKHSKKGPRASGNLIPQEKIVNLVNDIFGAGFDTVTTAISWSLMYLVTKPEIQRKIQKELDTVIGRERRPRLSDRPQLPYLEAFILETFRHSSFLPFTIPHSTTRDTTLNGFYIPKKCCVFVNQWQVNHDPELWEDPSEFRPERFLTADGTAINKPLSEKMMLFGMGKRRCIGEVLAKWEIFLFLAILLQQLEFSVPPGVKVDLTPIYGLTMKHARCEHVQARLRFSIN
Test: Cytochrome panel assay with activity outcomes
Details: recombinant CYP, pro-luciferin dealkylation, luminescence, p450-cyp1a2; series mostly up to 57.1 µM
% is scaled to controls: 0 for no effect and ±100 for the full control effect.

Row | SMILES | AC50 | activity, negative = inhibition
1 | CN1/C(=C\C=[N+](C)c2ccccc2)C(C)(C)c2ccccc21 | inactive | –
2 | OC[C@H]1NC[C@H](O)[C@@H](O)[C@H]1O | inactive | –
3 | CCOC(=O)N1CCN(C(=O)CN(C)S(=O)(=O)c2ccc3c(c2)C(C)(C)C(=O)N3C)CC1 | inactive | –
4 | COc1ncc2nc(CCc3ccccc3)c(=O)n(C3CC3)c2n1 | 3160 nM (active) | –
5 | O=C(CCn1c(=O)[nH]c2ccsc2c1=O)Nc1ccc(F)c(F)c1 | inactive | –
6 | CC(C)CO/N=C1/[C@H]2O[C@@H]2[C@@H](O)[C@H]2[C@H]1CCn1c(=O)n(C)c(=O)n12 | – | 8.17% [at 11.4 µM]
7 | COCCNc1nc(-c2ccccc2CN(C)C)nc2ccccc12 | 10000 nM (active) | –
8 | COc1cccc(Nc2ncc3ncc(=O)n(C)c3n2)c1 | 1580 nM (active) | –
9 | O=C(Cn1cc(C(=O)c2ccco2)c2ccccc21)NCc1ccco1 | 11200 nM (active) | –
10 | CC(=O)N[C@H](Cc1ccc(O)cc1)C(=O)O | – | -11.8% [at 11.4 µM]
11 | N#Cc1c(-c2ccccc2)nc2n(c1=O)CCS2 | 3160 nM (active) | –
12 | COn1c(SCc2ccc(C)cc2C)nc2ccccc2c1=O | 8910 nM (active) | –
13 | O=C(c1ccco1)N1CCC2(CCN(Cc3nccs3)CC2)CC1 | inactive | –
14 | COc1ccccc1CCn1c(=O)c(-c2ccccc2)nc2cncnc21 | 1000 nM (active) | –
15 | O=C(NN=C1c2ccccc2-c2ccccc21)c1ccccn1 | 501 nM (active) | –
16 | CCOC(=O)CCN1C(=O)[C@H]2[C@H]3[C@H](O)[C@H](O)C/C(=N/OCC(C)C)[C@H]3CC[C@@H]2C1=O | – | -11.8% [at 11.4 µM]
17 | S=c1[nH]nc(-c2ccncc2)n1CC1CCCO1 (configuration not stated) | inactive | –
18 | COc1cccc(-c2[nH]nc3c2C(c2ccc(C)o2)C(C#N)=C(N)O3)c1 (configuration not stated) | 1580 nM (active) | –
19 | CCc1cccc2nc3c(c([Si](C)(C)C)c12)Cn1c-3cccc1=O | 2510 nM (active) | –
20 | CCOC(=O)[C@]1(CC(=O)O)CCCC1=O | – | -12.7% [at 11.4 µM]
21 | CCOC(=O)C1=NO[C@@]2(C=C(Br)C3(OCCCO3)[C@H]3O[C@H]32)C1 | – | 1.82% [at 11.4 µM]
22 | O=c1ccc2c(OCCCCc3ccccc3)c3ccoc3cc2o1 | 501 nM (active) | –
23 | COCCNc1ncnc2ccc(-c3ccccc3C(F)(F)F)cc12 | 1580 nM (active) | –
24 | CCC(=O)Nc1ccc(C(=O)CSc2nnc(-c3ccc(O)cc3)n2CC2CCCO2)cc1OC (configuration not stated) | inactive | –
25 | CCC(=O)Nc1ccccc1C(=O)OCC(=O)c1ccccc1 | 5620 nM (active) | –
26 | CC(C)(C)c1cccc(Oc2nn[nH]n2)c1 | inactive | –

Row | SMILES | AC50 | activity, negative = inhibition
27 | CCCCCCCCN1C(=O)N(C)C(N(O)C(=O)NC)C1(C)C (configuration not stated) | inactive | –
28 | COc1cccc(-c2cncnc2N(C)Cc2ccco2)c1 | 10000 nM (active) | –
29 | CCOC(=O)N1CCC(NS(=O)(=O)c2ccc3c(c2)C(C)(C)C(=O)N3C)CC1 | inactive | –
30 | CCOC(=O)C(C)Sc1nnc(CNC(=O)c2ccc(OC)cc2)n1C1CCCCC1 (configuration not stated) | inactive | –
31 | CCCCN1C(=O)CC(Sc2ccccc2C(=O)O)C1=O (configuration not stated) | inactive | –
32 | O=C(Nc1cccc2nsnc12)c1ccc(-c2cccc(Cl)c2)o1 | 2000 nM (active) | –
33 | Nc1nc2n[nH]nc2c(=O)[nH]1 | inactive | –
34 | CC1CCCC(NC(=O)C2CCN(S(=O)(=O)N3CCOCC3)CC2)C1C (configuration not stated) | inactive | –
35 | CCCCCCC/C=C\CCCCCCCCC(=O)O | 31600 nM (active) | –
36 | O=C1COC(c2ccccc2O)=NN1CCCN1CCCC1 | – | -13.6% [at 11.4 µM]
37 | CCn1c(/C=C2/C(=O)N(C)c3ccccc32)nc2ccccc2c1=O | 1000 nM (active) | –
38 | Cc1c(Cl)cccc1Nc1ccccc1C(=O)O | 3160 nM (active) | –
39 | O=C(Nc1ccc2ccccc2c1)c1onc2c1CCCC2 | 4470 nM (active) | –
40 | Cc1cc(C(=O)N/N=C/c2cccc([N+](=O)[O-])c2)c(C)o1 | 1410 nM (active) | –
41 | Oc1cc(O)cc(/C=C\c2ccc(O)c(O)c2)c1 | 5010 nM (active) | –
42 | Cc1cc(C)c(S(=O)(=O)N2CCCCC2)c(C)c1N(C)S(=O)(=O)c1ccccc1 | inactive | –
43 | COCCn1c(C)cc2c(c1=O)C(c1ccccc1F)C(C#N)=C(N)O2 (configuration not stated) | inactive | –
44 | CN(C)Cc1ccccc1-c1ccc2ncnc(N(C)Cc3ccco3)c2c1 | 2000 nM (active) | –
45 | Cc1ccccc1NC(=S)NC(=O)c1cc(-c2ccccc2)nc2ccccc12 | 14100 nM (active) | –
46 | COC(=O)c1[nH]c2cccc(OC)c2c1NC(=O)CN(C)CC1OCCO1 | 14100 nM (active) | –
47 | COc1ccc(C(C(=O)NC2CCCCC2)N(C(=O)c2sc(C)nc2C)c2ccc(OC)cc2)cc1 (configuration not stated) | inactive | –
48 | Cc1ccc(C(=O)N/N=C/c2ccc([N+](=O)[O-])s2)cc1 | 2820 nM (active) | –
49 | COc1ccc(-n2c(=S)[nH]c3cc(C(=O)NCCCN4CCCC4=O)ccc3c2=O)cc1 | 25100 nM (active) | –
50 | COCCNC(=O)c1onc(CSc2ccc(Cl)cc2)c1C(=O)O | inactive | –
51 | O=C(Nc1cccc2ncccc12)c1ccc(-c2ccc(Br)cc2)o1 | 501 nM (active) | –
52 | N[C@H](C(=O)O)[C@@H]1C[C@@H]1C(=O)O | inactive | –

Row | SMILES | AC50 | activity, negative = inhibition
53 | Cc1ccc2nc(Nc3ccccc3O)nc(-c3ccccc3)c2c1 | 1780 nM (active) | –
54 | C/C(=N\NC(=O)Cc1ccc(Cl)cc1)c1ccccn1 | 4470 nM (active) | –
55 | CN1CCCN(C2C3CC4CC(C3)CC2C4)CC1 (configuration not stated) | inactive | –
56 | Cc1cc([N+](=O)[O-])c(C)c(Br)c1C | 1000 nM (active) | –
57 | Cc1[nH]nc(N2CCCCCC2)c1[N+](=O)[O-] | 2000 nM (active) | –
58 | CN(C)c1ccc(N=Cc2nc(-c3ccccc3)oc2O)cc1 | 398 nM (active) | –
59 | CC(=O)N1CCC2(CC1)CN(C(c1ccccc1)c1ccccc1)C2 | inactive | –
60 | Cc1ccc(-n2nnnc2-c2cnc3ccc(Cl)cc3c2-c2ccccc2)cc1 | inactive | –
61 | CCn1c2ccccc2c2cnc(N=CN(C)C)c(C#N)c21 | 1410 nM (active) | –
62 | CC(CC(=O)O)(CC(=O)O)C(=O)O | – | -5.85% [at 11.4 µM]
63 | Cc1ccc(NC(=O)/C(=C\c2cccnc2)NC(=O)c2ccco2)cc1 | inactive | –
64 | COc1cc(N)c(Cl)cc1C(=O)CCC1CCN(CCNS(C)(=O)=O)CC1 | inactive | –
65 | Cc1ccc(C)c(S(=O)(=O)N2CCC(c3nc4c(nnn4Cc4ccc(F)cc4)c(=O)[nH]3)CC2)c1 | inactive | –
66 | COc1ccc(OC)c(S(=O)(=O)N2CCC(C(=O)NCCc3ccccc3)CC2)c1 | inactive | –
67 | CCOC(=O)C1=C(c2ccccc2)N=c2s/c(=C\c3cc(OC)c(OC)c(OC)c3)c(=O)n2C1c1cccs1 (configuration not stated) | inactive | –
68 | CN(c1ccc(C(=O)NCc2ccccn2)cc1)S(C)(=O)=O | inactive | –
69 | CC1CCN(c2ccc(S(=O)(=O)Nc3cc(C(=O)O)cc(C(=O)O)c3)cc2[N+](=O)[O-])CC1 | inactive | –
70 | CCOC(=O)C1=C(C)Nc2ncnn2C1c1cccnc1 (configuration not stated) | inactive | –
71 | CCOc1ccc(NCc2nnc(SCc3ccccc3Cl)n2-c2ccccc2)cc1 | 7080 nM (active) | –
72 | O=C1c2ccccc2C(=O)N1CCCSc1ccccc1 | 1000 nM (active) | –
73 | Cc1ccc(CS(=O)(=O)CCC(=O)NCc2ccccn2)cc1 | inactive | –
74 | Clc1ccc(COC(Cn2ccnc2)c2ccc(Cl)cc2Cl)c(Cl)c1 (configuration not stated) | 1260 nM (active) | –
75 | CC/C(=N/Nc1ccccc1)c1cnnc(SC)n1 | 10000 nM (active) | –
76 | COc1ccc(Nc2nnc(-c3ccc(N4CCOCC4)c([N+](=O)[O-])c3)c3ccccc23)cc1 | inactive | –
77 | CCCN(CCC)C(=S)NC(=O)c1ccc(Cl)cc1Cl | 447 nM (active) | –
78 | COc1ccc(Nc2ncc3nc(-c4cccs4)c(=O)n(Cc4cccc(OC)c4)c3n2)cc1 | inactive | –

Row | SMILES | AC50 | activity, negative = inhibition
79 | O=C(O)[C@@H](O)[C@@H](O)[C@@H](O[C@H]1O[C@@H](CO)[C@@H](O)[C@@H](O)[C@@H]1O)[C@@H](O)CO | inactive | –
80 | O=c1cnc2cnc(N3CCOCC3)nc2n1CCc1ccccc1 | 3160 nM (active) | –
81 | CN(C)S(=O)(=O)c1ccc(C(=O)Nc2ccc(CN3CCCC3)cc2)cc1 | 25100 nM (active) | –
82 | Nc1ccccc1SCc1csc(-c2ccc(Cl)cc2)n1 | 631 nM (active) | –
83 | OC[C@@H](O)COc1cccc2ccccc12 | 631 nM (active) | –
84 | CC(=O)c1c(N2CCC(C(N)=O)CC2)nc(=S)n(-c2ccccc2)c1C | inactive | –
85 | CC(=O)OC[C@@H]1O[C@H](C/C=N\OC[C@@H](O)COCc2ccco2)C=C[C@@H]1OC(C)=O | – | 1.52% [at 11.4 µM]
86 | CCCCCOc1ccc(NC(=O)C(=O)NCCC2=CCCCC2)cc1 | inactive | –
87 | C#CCCCC(=S)Nc1ccccc1 | 12600 nM (active) | –
88 | COc1cccc(-c2ccc3ncnc(NC4CCNCC4)c3c2)c1 | 20000 nM (active) | –
89 | Cc1cc(NC(=O)COc2ccc(Cl)cc2Cl)n(-c2ccccc2)n1 | 1780 nM (active) | –
90 | Cc1ccccc1-c1nc(-n2ccnc2)c2ccccc2n1 | 316 nM (active) | –
91 | CC(=O)OC1CCC(OC(C)=O)c2c1n([O-])c(C)c(C)[n+]2=O (configuration not stated) | inactive | –
92 | CCN(CC)CCOC(=O)c1ccc(N)cc1 | inactive | –
93 | CCOC(=O)N1CCC(NC(=O)CSCc2cnn(-c3ccccc3)c2-n2cccc2)CC1 | inactive | –
94 | O=C(c1cccc(F)c1)N1CCC[C@@]2(CCN(c3ccncc3)C2)C1 | inactive | –
95 | COC(=O)/C(=C\C(=O)c1ccccc1)Nc1cccc(C(F)(F)F)c1 | 2240 nM (active) | –
96 | CC1=CC(=C2C(=O)c3ccccc3C2=O)C=C(C)O1 | 200 nM (active) | –
97 | O=C(Nc1ccccc1N1CCN(C(=O)c2ccc(Cl)cc2)CC1)c1cc(Br)ccc1Cl | inactive | –
98 | Cc1cc(C)c(C)c(S(=O)(=O)ON2C(=O)c3ccccc3C2=O)c1C | 28200 nM (active) | –
99 | CCCNC(=O)OC[C@H]1O[C@@H](CCO/N=C2/[C@H]3O[C@@H]3[C@@H](O)[C@H]3[C@H]2CCn2c(=O)n(-c4ccccc4)c(=O)n23)C=C[C@@H]1Oc1ccc(OC)cc1 | – | -12.7% [at 11.4 µM]
100 | C[C@@H](C[N+](C)(C)C)OC(N)=O | inactive | –
101 | COc1ccc(CNC(=O)CN(CC2CCCO2)C(=O)CNS(=O)(=O)c2ccccc2)cc1 (configuration not stated) | inactive | –
102 | Cn1cccc1C(=O)N1CCC2(CC1)CN(C(=O)Nc1ccccc1)C2 | inactive | –
